Measured values reported in the supplement of paper PMC11732987, “Enantioselective OTUD7B fragment discovery through chemoproteomics screening and high-throughput optimisation” (Communications Chemistry, 2025).

Key:
Assay in all cases: log2 ratio of Biotin-Ahx-Ub-VS probe labelling (fragment/DMSO); higher = less target engagement (more negative = stronger competition), active = hit call of the paper (q ≤ 0.05, log2 ratio ≤ -1)
Details in all cases: compound concentration: 200 uM; treatment time: 3 h
USP34 = USP34 (UniProt Q70CQ2)
USP34, sequence (Q70CQ2 whole entry, the tested form may be a part): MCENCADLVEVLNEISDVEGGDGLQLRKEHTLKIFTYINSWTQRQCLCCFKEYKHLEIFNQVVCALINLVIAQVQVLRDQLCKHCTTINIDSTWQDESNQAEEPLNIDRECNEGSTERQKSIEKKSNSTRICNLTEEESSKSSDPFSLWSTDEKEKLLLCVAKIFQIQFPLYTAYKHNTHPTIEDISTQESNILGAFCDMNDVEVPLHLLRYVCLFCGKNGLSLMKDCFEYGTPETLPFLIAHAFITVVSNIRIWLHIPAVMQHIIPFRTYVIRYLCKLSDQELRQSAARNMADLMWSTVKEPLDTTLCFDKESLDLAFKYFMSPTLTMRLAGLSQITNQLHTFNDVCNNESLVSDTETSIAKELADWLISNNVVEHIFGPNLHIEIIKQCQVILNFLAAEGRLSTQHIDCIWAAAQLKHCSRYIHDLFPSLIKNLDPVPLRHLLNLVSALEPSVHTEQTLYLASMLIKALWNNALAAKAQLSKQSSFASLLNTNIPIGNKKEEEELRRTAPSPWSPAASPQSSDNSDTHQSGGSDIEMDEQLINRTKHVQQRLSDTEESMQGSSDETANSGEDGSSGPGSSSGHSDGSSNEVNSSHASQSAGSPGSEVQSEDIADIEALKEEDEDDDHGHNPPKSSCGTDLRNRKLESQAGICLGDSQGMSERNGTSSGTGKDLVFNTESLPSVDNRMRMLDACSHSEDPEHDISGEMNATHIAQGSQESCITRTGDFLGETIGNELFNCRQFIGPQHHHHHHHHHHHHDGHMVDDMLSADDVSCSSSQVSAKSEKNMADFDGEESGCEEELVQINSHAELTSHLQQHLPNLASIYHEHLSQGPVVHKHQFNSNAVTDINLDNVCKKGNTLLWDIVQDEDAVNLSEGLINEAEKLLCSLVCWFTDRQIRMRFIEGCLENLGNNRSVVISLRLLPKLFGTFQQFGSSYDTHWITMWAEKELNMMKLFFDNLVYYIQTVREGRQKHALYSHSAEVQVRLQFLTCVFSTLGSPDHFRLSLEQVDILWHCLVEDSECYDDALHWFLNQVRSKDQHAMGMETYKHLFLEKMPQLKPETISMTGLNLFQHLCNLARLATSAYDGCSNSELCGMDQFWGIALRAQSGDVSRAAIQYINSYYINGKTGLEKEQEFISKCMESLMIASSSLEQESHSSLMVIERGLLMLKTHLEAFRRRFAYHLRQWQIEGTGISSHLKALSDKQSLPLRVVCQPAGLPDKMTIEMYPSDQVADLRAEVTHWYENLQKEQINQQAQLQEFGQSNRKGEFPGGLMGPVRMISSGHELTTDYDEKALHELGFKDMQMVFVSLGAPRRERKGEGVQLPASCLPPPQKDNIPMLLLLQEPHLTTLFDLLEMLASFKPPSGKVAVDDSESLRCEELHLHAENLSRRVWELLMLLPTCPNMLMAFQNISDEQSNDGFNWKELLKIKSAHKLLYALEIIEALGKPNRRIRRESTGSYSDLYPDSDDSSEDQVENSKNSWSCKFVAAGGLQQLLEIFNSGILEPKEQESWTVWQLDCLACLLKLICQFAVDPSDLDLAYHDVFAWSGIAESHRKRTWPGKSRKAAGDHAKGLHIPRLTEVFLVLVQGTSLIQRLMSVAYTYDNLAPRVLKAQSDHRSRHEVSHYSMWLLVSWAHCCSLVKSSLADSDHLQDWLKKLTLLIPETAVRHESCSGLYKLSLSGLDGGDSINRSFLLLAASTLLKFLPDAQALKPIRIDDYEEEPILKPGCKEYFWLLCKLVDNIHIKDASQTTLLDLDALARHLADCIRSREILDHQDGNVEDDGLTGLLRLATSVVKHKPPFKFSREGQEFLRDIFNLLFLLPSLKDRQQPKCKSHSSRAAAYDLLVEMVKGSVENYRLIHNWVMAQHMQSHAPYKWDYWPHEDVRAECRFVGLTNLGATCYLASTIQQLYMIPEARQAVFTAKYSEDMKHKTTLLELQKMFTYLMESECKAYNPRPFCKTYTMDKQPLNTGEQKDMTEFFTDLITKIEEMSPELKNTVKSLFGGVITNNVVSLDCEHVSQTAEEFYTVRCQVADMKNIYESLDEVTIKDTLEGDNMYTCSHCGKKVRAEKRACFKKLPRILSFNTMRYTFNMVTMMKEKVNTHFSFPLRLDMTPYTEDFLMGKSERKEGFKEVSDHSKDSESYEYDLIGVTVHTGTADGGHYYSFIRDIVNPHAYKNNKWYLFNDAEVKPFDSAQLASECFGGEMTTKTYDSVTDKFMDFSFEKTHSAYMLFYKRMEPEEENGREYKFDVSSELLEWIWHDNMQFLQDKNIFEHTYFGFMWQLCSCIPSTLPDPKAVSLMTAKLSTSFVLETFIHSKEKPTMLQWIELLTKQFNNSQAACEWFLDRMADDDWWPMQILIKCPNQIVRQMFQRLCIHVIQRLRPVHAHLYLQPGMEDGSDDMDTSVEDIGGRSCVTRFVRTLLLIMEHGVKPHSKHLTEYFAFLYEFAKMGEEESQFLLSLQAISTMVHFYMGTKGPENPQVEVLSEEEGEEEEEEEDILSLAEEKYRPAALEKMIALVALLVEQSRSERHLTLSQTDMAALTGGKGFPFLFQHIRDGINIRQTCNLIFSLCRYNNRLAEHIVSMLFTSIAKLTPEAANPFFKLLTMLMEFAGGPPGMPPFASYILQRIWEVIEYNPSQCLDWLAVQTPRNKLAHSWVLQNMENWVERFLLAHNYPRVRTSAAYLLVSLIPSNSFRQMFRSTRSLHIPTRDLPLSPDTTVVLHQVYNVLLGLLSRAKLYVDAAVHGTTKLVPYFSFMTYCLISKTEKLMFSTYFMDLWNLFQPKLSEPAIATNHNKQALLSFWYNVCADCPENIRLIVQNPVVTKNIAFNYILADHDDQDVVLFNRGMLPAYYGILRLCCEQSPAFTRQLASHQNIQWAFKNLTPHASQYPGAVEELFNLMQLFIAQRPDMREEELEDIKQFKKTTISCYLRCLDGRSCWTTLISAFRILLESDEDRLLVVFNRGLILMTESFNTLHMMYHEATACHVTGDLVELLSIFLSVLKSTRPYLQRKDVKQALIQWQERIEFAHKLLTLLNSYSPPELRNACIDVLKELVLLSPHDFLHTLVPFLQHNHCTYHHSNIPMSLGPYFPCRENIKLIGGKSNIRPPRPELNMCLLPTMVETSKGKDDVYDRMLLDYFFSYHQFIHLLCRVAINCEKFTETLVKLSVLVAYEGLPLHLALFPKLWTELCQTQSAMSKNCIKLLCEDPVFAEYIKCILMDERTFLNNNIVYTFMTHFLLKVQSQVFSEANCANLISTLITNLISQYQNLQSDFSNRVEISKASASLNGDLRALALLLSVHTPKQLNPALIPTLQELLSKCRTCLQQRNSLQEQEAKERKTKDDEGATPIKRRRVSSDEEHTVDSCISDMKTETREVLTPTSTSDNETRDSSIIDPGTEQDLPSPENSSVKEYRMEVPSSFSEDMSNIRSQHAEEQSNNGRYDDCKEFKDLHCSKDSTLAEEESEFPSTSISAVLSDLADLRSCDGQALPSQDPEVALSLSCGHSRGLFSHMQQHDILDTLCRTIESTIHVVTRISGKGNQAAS
Outline: (§1)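 Each value is an average log2 ratio of fragment to vehicle, tested by unpaired t-test. The underlying Spectronaut label-free quantities were global-median-normalised, and only proteins with ≥2 unique peptides were included. Triplicate HEK293T lysate samples (495 µg) were exposed to fragment at 200 µM or vehicle for 3 h, then to Biotin-Ahx-Ub-VS at 0.5 µM final for 1 h, before NeutrAvidin enrichment of labelled DUBs, LysC and trypsin digestion, and diaPASEF LC-MS/MS.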

USP36 = target: T1, USP36 (UniProt Q9P275)
T1 sequence (whole entry): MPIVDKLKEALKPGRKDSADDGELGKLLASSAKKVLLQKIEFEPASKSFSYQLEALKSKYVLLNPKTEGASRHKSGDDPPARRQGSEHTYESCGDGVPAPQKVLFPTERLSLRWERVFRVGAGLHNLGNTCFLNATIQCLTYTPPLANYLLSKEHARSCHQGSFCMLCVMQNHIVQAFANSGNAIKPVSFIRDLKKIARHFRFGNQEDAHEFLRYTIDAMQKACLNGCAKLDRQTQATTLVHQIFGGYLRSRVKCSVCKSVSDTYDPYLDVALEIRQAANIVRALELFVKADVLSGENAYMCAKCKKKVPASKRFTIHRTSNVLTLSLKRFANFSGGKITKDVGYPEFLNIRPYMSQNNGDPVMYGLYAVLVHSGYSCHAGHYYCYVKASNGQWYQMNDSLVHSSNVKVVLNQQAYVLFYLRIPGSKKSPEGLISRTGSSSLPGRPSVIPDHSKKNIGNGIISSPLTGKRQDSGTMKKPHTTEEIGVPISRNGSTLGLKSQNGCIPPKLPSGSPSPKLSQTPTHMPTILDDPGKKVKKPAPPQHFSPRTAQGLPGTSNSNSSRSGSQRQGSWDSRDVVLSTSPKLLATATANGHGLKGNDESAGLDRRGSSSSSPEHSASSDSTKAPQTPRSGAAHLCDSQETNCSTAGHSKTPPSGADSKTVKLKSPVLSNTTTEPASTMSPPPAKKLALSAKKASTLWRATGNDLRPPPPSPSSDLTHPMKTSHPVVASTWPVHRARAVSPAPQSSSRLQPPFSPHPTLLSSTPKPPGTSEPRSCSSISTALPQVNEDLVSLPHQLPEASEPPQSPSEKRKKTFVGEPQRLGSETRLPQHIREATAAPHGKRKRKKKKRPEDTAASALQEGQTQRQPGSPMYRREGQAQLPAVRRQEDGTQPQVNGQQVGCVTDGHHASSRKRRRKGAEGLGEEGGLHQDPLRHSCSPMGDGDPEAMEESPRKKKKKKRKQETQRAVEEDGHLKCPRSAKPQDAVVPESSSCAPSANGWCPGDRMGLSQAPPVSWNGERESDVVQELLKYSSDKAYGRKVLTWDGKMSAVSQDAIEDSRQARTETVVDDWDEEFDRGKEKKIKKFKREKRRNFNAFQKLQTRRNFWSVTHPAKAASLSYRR
Outline: as §1

USP38 = target: T2, USP38 (UniProt Q8NB14)
T2 sequence (whole entry): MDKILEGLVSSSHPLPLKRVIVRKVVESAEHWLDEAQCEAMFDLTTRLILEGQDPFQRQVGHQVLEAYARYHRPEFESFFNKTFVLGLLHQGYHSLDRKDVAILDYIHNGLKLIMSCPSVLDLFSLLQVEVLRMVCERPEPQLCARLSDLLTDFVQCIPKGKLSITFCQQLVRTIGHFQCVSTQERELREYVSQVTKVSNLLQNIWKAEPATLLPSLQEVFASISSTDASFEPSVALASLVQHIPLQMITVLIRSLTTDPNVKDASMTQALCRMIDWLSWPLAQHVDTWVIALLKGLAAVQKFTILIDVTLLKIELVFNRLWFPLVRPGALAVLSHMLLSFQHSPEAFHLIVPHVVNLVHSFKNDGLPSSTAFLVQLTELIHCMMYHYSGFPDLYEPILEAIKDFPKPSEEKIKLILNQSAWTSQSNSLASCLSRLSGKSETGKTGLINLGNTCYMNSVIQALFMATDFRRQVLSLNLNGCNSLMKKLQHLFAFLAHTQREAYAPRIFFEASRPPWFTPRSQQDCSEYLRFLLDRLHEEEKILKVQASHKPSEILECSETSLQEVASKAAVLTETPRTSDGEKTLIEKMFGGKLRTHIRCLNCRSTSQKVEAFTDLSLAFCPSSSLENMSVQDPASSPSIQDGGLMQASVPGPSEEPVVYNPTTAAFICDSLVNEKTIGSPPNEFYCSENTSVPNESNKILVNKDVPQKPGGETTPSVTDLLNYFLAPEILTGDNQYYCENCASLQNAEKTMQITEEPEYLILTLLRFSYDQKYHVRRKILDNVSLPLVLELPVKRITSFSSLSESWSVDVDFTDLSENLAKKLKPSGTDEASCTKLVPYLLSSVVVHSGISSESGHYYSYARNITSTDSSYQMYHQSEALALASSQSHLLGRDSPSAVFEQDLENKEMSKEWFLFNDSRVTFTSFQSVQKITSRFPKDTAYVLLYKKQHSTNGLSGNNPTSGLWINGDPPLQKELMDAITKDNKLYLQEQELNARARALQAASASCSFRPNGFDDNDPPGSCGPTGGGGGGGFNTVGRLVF
Outline: as §1

USP39 = target: T3, USP39 (UniProt Q53GS9)
T3 sequence (whole entry): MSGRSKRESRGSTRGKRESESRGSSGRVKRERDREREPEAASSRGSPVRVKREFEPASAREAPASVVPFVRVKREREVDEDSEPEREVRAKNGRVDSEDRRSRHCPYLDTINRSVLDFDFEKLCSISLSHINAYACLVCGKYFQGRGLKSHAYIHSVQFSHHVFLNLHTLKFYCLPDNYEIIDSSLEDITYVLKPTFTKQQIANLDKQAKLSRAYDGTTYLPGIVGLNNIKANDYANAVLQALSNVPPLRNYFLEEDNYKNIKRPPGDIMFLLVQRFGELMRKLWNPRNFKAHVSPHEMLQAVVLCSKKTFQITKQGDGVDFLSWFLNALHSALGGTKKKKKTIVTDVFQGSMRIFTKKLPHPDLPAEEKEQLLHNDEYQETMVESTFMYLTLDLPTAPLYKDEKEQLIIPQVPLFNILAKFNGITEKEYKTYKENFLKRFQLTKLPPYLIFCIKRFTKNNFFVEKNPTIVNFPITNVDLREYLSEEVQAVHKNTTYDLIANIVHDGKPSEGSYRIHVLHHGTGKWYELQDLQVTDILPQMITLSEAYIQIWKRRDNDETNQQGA
Outline: as §1

USP4 = target: T4, USP4 (UniProt Q13107)
T4 sequence (whole entry): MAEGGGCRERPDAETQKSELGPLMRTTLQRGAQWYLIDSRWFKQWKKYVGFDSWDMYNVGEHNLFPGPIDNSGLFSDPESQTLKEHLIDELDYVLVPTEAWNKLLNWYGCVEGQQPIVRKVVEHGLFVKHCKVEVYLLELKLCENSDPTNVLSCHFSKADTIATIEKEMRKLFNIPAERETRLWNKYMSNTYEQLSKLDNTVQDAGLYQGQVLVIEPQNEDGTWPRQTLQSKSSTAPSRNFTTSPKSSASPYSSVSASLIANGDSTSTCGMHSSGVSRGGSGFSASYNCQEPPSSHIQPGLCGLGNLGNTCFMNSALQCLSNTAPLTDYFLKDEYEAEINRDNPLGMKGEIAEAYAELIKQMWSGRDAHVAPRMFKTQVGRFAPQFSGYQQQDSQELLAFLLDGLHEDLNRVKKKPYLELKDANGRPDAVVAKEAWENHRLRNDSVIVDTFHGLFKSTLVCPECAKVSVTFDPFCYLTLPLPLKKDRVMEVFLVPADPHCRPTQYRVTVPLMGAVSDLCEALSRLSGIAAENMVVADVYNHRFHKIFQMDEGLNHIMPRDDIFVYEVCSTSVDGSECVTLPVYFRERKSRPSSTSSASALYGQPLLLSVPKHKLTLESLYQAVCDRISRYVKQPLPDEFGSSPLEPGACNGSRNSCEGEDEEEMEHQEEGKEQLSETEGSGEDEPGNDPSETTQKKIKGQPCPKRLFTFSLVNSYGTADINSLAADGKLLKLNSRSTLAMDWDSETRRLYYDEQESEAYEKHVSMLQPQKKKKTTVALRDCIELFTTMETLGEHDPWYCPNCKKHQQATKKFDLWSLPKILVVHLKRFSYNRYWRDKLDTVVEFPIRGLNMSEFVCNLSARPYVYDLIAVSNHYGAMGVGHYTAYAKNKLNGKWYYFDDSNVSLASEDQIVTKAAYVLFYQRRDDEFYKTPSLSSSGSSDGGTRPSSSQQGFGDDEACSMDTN
Outline: as §1

Measured: log2 ratio of Biotin-Ahx-Ub-VS probe labelling

O=C(CCl)NC1CCC(C(F)(F)F)CC1 (stereo not given)
inactive: USP34 -0.186 | USP36 -0.0199 | USP38 0.115 | USP39 0.207 | USP4 -0.24
